PLK1 PBD block: qHTS for Inhibitors of PLK1-PDB (polo-like kinase 1 - polo-box domain): Primary Screen | Plk1 PBD binding of FITC phosphopeptide, fluorescence polarization | Potency, µM, without a hit: max response, negative = inhibition, actives largely listed as inhibitors | 360,000 tested, 2.8% active; note: series mostly up to about 57 µM; % is set by controls: 0 for no effect and ±100 for the full control effect; nearly all actives have a fitted effect of over 65% in size
G9a inh: qHTS Assay for Inhibitors of Histone Lysine Methyltransferase G9a | 350,000 tested, 8.8% active | G9a H3K9 monomethylation, AlphaScreen, 2 h | Histone-lysine N-methyltransferase EHMT2 (Homo sapiens), Q96KQ7 | Potency, µM (titrated, usually from 102 µM), for inactives: at the top dose activity, negative = inhibition, hits mostly inhibitors | AID 504332, 2011; note: % is set by controls: 0 for no effect and ±100 for the full control effect; nearly all actives have a fitted effect of over 75% in size
Target sequence (Q96KQ7 913-1193 limits assumed): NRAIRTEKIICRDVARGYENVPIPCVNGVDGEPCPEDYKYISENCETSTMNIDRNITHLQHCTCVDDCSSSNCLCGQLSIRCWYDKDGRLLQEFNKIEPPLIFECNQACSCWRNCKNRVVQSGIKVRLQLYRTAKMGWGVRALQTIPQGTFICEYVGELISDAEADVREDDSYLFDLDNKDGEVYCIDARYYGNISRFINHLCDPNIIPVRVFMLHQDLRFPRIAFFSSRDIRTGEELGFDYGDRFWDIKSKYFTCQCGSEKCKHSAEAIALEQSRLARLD
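AlphaScreen read-out: biotin-H3K9 peptide (500 nM) methylation by 20 nM enzyme with 20 uM SAM, 2 h at room temperature after 15 min compound preincubation; anti-monomethyl H3K9 antibody plus donor/acceptor beads, 10 min dark.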
JMJD2A Tudor inh: qHTS Assay for Inhibitors of JMJD2A-Tudor Domain; AID 504339, 2011; AlphaScreen JMJD2A-Tudor / H3K4me3 peptide binding; 390,000 tested, 4.4% active; Lysine-specific demethylase 4A (Homo sapiens), O75164; Potency, µM (titrated, usually from 114 µM), without a hit: at the top dose activity change, negative = inhibition, hits mostly inhibitors; note: % is set by controls: 0 for no effect and ±100 for the full control effect; nearly all actives have a fitted effect of over 50% in size
Sfp inh: qHTS Assay for Inhibitors of Bacillus subtilis Sfp phosphopantetheinyl transferase (PPTase); 4'-phosphopantetheinyl transferase ffp (Bacillus subtilis), Q9F4F7; 310,000 tested, 3.5% active; Potency, µM, for the others: largest response in the series, negative = inhibition, actives largely listed as inhibitors; Biochemical Sfp PPTase activity, qHTS;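 note: the enzyme is Sfp with the accession as filed and its product quenches rhodamine fluorescence; 0% = enzyme reaction without inhibitor and -100% = no enzyme wells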
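Sfp 15 nM + cpd, 15 min RT; start w/ rhodamine-CoA 5 uM, BHQ-2-YbbR 12.5 uM (final); 50 mM Hepes pH 7.6, 10 mM MgCl2, 0.01% NP-40, 0.01% BSA; read 525/598 nm at 0 and 30 min.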
BAZ2B inh: qHTS Assay for Inhibitors of BAZ2B; Bromodomain adjacent to zinc finger domain protein 2B (Homo sapiens), Q9UIF8; AlphaScreen BAZ2B-H3K14Ac peptide displacement; 360,000 tested, 4.4% active; AID 504333, 2011; Potency, µM (highest dose often 114 µM), inactives show at the top dose activity change, negative = inhibition, most hits filed as inhibitors; note: % is set by controls: 0 for no effect and ±100 for the full control effect; nearly all actives have a fitted effect of over 60% in size
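BAZ2B 50 nM plus b-H3(5-23)K14Ac 50 nM, PBS pH 7.4/0.01% Tween-20, 30 min RT; compound added (max 110 uM), 30 min RT; streptavidin donor/Ni-chelate acceptor beads 10 ug/mL final, 20 min dark; AlphaScreen read.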
HP1b binding inh: HTS for Inhibitors of HP1-beta Chromodomain Interactions with Methylated Histone Tails; Chromobox protein homolog 1 (Homo sapiens), P83916; AlphaScreen HP1-beta / biotin-H3K9me3 peptide binding; Potency, µM (series often up to 114 µM), for the others: top-dose activity change, negative = inhibition, hits mostly inhibitors; 390,000 tested, 0.56% active; AID 540317, 2011; note: nearly all actives have a fitted effect of over 70% in size
Target sequence (P83916 whole entry, looked up): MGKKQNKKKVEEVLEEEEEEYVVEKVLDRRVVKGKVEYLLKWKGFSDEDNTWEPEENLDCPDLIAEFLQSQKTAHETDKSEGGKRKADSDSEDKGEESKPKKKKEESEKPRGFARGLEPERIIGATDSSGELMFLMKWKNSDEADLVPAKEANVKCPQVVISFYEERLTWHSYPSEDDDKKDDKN
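Compound inhibition of the preformed complex between 50 nM HP1-beta and 50 nM biotinylated H3K9me3 peptide was read by AlphaScreen. Buffer was PBS pH 7.4 with 0.01% Tween-20. Incubations ran 30 min at room temperature, with 10 ug/mL donor/acceptor beads.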
Active calls of the source: *; ? = inconclusive; · = no result shown; [ ] = another dose, or the depositor's remark. A selection: hits, their analogues and other compounds. The true share with any hit is near 12%. Calls come from the whole dose curve; as a rule, active = well fitted curve in the direction sought with a large enough effect; inconclusive = small, poorly fitted or top-dose-only effect, or another doubt; inactive = no such curve, though single readings can be large; an effect the other way counts as inactive or inconclusive. Potency is the fitted concentration of half-maximal effect.

SMILES | PLK1 PBD block | G9a inh | JMJD2A Tudor inh | Sfp inh | BAZ2B inh | HP1b binding inh
CCN1CCN(CC(=O)N/N=C/c2cc(Br)cs2)CC1 | -14% | · | 4µM* | 79µM* | 25µM* | ?
CCc1cccc(NC(=O)c2ccc(CN3C(=O)C(C)=C(c4ccc(OC)cc4)S3(=O)=O)cc2)c1 | · | 13%[59 µM] | -18% | · | -19% | -2%
O=C(O)c1cc(N2CCCC2)ccn1 | -1% | · | 3.2µM* | · | · | -5%
COc1ccc(NC(=O)C2CCC(CNS(=O)(=O)c3cccc4nsnc34)CC2)cc1OC (centres undefined) | · | -28%[59 µM] | -5% | · | -7% | 15%
CCOc1ccc(OCC(=O)Nc2ccccc2N2CCCC2)cc1 | 1% | 50µM* | ? | · | ? | -21%
N#CCC(=O)N/N=C/c1cn(Cc2ccccc2C#N)c2ccccc12 | -2% | ? | -8% | -1% | -24% | -5%
COc1ccccc1-c1ccc2ncnc(N(C)C)c2c1 | · | · | · | -3% | · | ·
COC(=O)c1ccc(CSc2nc3ccc(S(N)(=O)=O)cc3[nH]2)cc1 | -6% | 6% | -19% | -4% | ? | 5%
COc1cc(OC)cc(C(=O)Nc2ccc(-c3nc4ccccc4o3)cc2)c1 | 3% | -9% | 3%[57.1 µM] | 8.9µM* | -1% | 26%
O=C1/C(=C/c2ccccc2)Oc2ccccc21 | · | · | · | -9% | · | ·
CCCCOC(=O)c1ccc(Nc2nc3ccccc3c3nnc(C)n23)cc1 | · | -4%[59 µM] | -7% | · | -13% | 23%
COCC(C)Nc1ncnc2c1cnn2-c1ccc(C)c(C)c1 (centres undefined) | · | -5%[59 µM] | -14% | · | 4% | -5%
O=c1[nH]c(CN2CCN(S(=O)(=O)c3ccc4ccccc4c3)CC2)nc2ccccc12 | 2% | 21% | ? | -6% | -5% | 24%
Cc1cc2oc(C(=O)N(Cc3ccco3)Cc3ccccc3Cl)c(C)c2cc1C | · | 12%[59 µM] | -6% | · | 3% | 44%
Cc1cc(-c2n[nH]c(=S)n2/N=C/C=C/c2ccccc2)n[nH]1 | -16% | 1.4µM* | 10µM* | -15% | ? | ?
COc1ccc2sc(C)[n+](C)c2c1 | -4% | ? | -2% | 45µM* | 3% | 73%
O=C(Nc1nc(-c2cccnc2)cs1)c1cccc([N+](=O)[O-])c1 | -10% | 7% | -21% | -28% | -6% | 12%
CC1(C)CC(=O)c2sc(NS(=O)(=O)c3ccc(Br)cc3)nc2C1 | -10% | 50µM* | -6% | -3% | -9% | 28%
COC(=O)c1sc2nc(N)c(C#N)cc2c1N | 2% | 45µM* | -15% | -18% | -32% | 15%
Cc1ccc(S(=O)(=O)N2CCOCC2)cc1C(=O)NCC1CCCCC1 | 6% | 24%[59 µM] | -3% | · | 7% | 24%
Cc1ccc(-c2nn3c(=O)cc(CN4CCN(C(=O)c5ccc(C(C)(C)C)cc5)CC4)nc3s2)cc1 | · | -2%[59 µM] | 1% | · | 4% | 22%[57 µM]
CC(=O)OCCc1c(C)nc2nc[nH]n2c1=O | ? | 50µM* | -29% | 18% | -9% | 10%
CCOc1ccc(C(=O)Nc2ccc(Cl)c(-c3nc4cc(C)cc(C)c4o3)c2)cc1 | · | ? | -14% | · | 8% | 10%
O=C(NC(=S)Nc1ccc(Cc2ccncc2)cc1)c1ccc(F)cc1 | -12% | ? | -15% | 50µM* | · | -12%
CC(C)N(C(=O)CSc1nc2c([nH]1)c(=O)n(C)c(=O)n2C)c1ccccc1 | -5% | 25µM* | -11% | -26% | -5% | 49%
SMILES | PLK1 PBD block | G9a inh | JMJD2A Tudor inh | Sfp inh | BAZ2B inh | HP1b binding inh
C=CCc1cc(OC)ccc1OCCN1CC(C)OC(C)C1 (centres undefined) | -3% | 7.1µM* | 5µM* | 56µM* | 28µM* | ?
O=C(O)c1ccccc1N=Cc1c(O)n(-c2nccs2)c(=O)c2ccccc12 | ? | 9%[59 µM] | -22% | 11% | -19% | -3%
CN(C)S(=O)(=O)c1cccc(-n2sc3ccccc3c2=O)c1 | 1.2µM* | -128% | 14µM* | 1.6µM* | 4.5µM* | -12%
CCOc1ccc2nc(N3C(=O)C(O)=C(C(=O)c4ccco4)C3c3ccco3)sc2c1 (centres undefined) | ? | ? | 40µM* | · | 50µM* | -17%
CCc1cccc(CC)c1NC(=O)CCS(=O)(=O)c1ccc2c(c1)CCN2C(C)=O | · | 0%[59 µM] | -3% | · | · | 46%
CCN1CCCC1Cn1c(-c2ccccc2)nc2c(N3CCOCC3)nc(C)nc21 (centres undefined) | · | · | · | 22% | · | ·
Cc1ccc(N2CCN(C(=O)Nc3cccc([N+](=O)[O-])c3)CC2C)cc1 (centres undefined) | -8% | ? | ? | 12% | 56µM* | ?
Cc1ccc(N=C2C(=O)Nc3ccccc32)cc1C | -10% | 20%[0.501 µM] | -20% | -2% | -1% | -4%
O=C(CCCC(=O)OCC(=O)c1cccs1)Nc1ccc(Oc2ccccc2)cc1 | 30µM* | 21%[59 µM] | -25%[11.4 µM] | 21% | 39%[57.1 µM] | 0%
COc1ccc(/C=C/C(=O)NC(=S)Nc2ccc(S(=O)(=O)Nc3cc(C)on3)cc2)cc1 | ? | 40µM* | -28% | -1% | -25% | -7%
CCCCN(C(=O)c1ccc(C)o1)c1c(N)n(CC(C)C)c(=O)[nH]c1=O | -5% | -47%[12.7 µM] | -14% | · | 0% | 19%
CCc1ccc(S(=O)(=O)Nc2cccc(-c3ccc(N4CCOCC4)nn3)c2)cc1 | · | 5%[59 µM] | -14% | · | -12% | 19%[57 µM]
CN1c2ccsc2C(O)=C(C(=S)Nc2ccc(F)c(Cl)c2)S1(=O)=O | ? | 18µM* | -32% | 50µM* | ? | -29%

Bioassay records: PubChem, National Center for Advancing Translational Sciences (NCATS)
